Each structure is given as a SMILES string. Compounds without any hit were thinned out: in the full panel of roughly 83,000, 20% have a hit.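 A percent growth of 40 corresponds to 60% growth inhibition; 0 means no net growth; -100 means all cells died. Active threshold: below 10.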 Unmarked numbers belong to inactive results. Activity calls are given as the source filed them.

Some test systems named below: HCT-15 colon; HT29 colon; SNB-75 CNS; SNB-19 CNS; U251 CNS; PC-3 prostate; SK-MEL-5 melanoma; UACC-62 melanoma; LOX IMVI melanoma; SK-MEL-28 melanoma; SK-MEL-2 melanoma; EKVX NSCLC; SN12C renal; UO-31 renal; TK-10 renal; ACHN renal; CAKI-1 renal; A498 renal; CCRF-CEM leukemia; MOLT-4 leukemia.
Holding throughout (experiment): NCI-60 one-dose screen, 48 h (100 = growth as untreated, 0 = no growth, -100 = all killed)
Holding throughout (conditions): 10 µM unless noted

Take `C#Cc1nc(C(C)=O)cs1`: the growth in the experiment with HCT-15 colon is 99.4%; in the experiment with HT29 colon, 110%; in the experiment with SNB-75 CNS it was 85.5%; with SNB-19 CNS, 102%; with U251 CNS, 102%; in the experiment with PC-3 prostate it was 98.4%. The growth in the experiment on SK-MEL-5 melanoma was 104%; in the experiment on UACC-62 melanoma, 94.3%; in the experiment on LOX IMVI melanoma, 94.7%; with SK-MEL-28 melanoma it was 106%; in the experiment with SK-MEL-2 melanoma, 111%; in the experiment with EKVX NSCLC it was 103%. The growth was 102% in the experiment on SN12C renal; 90.1% in the experiment on UO-31 renal; 104% with TK-10 renal; 106% with ACHN renal; 87.2% in the experiment with CAKI-1 renal; 106% in the experiment with A498 renal. In addition, the figures for the growth in the experiment with CCRF-CEM leukemia and with MOLT-4 leukemia were 96.9% and 101%, respectively.

Consider `O=C(Nc1cccc(C(F)(F)F)c1)c1cc(-c2ccc(F)cc2F)ccc1O`, for which the growth in the experiment on HCT-15 colon is 8.57% (active); in the experiment with HT29 colon, 74.1%; in the experiment on SNB-75 CNS, -0.914% (active); in the experiment with SNB-19 CNS, 11.4%; in the experiment on U251 CNS, 10.4%; in the experiment on PC-3 prostate it was 7.15% (active). For the same compound, the growth is -66% (active) in the experiment with SK-MEL-5 melanoma; 2.01% (active) in the experiment on UACC-62 melanoma; 0.316% (active) in the experiment with LOX IMVI melanoma; 24.6% with SK-MEL-28 melanoma; -12.6% (active) in the experiment with SK-MEL-2 melanoma; 9.81% (active) with EKVX NSCLC. The growth in the experiment on SN12C renal is 2.11% (active); with UO-31 renal, -14.3% (active); in the experiment on TK-10 renal, 12.6%; in the experiment with ACHN renal, 5.71% (active); in the experiment on CAKI-1 renal, -21% (active); in the experiment on A498 renal it was -38.5% (active). Besides, the growth was 20.8% in the experiment with CCRF-CEM leukemia and 4.43% (active) with MOLT-4 leukemia.

Consider `COc1ccc2[nH]cc(/C=N/Nc3nc4ccccc4s3)c2c1`, for which the growth in the experiment with HCT-15 colon is 22.9%; with HT29 colon, 59.9%; in the experiment on SNB-75 CNS, 66.5%; in the experiment on SNB-19 CNS it was 80%; in the experiment with U251 CNS it was 55.7%; with PC-3 prostate, 33.2%. Besides, the growth was 83.7% in the experiment with SK-MEL-5 melanoma; 73.1% in the experiment with UACC-62 melanoma; 30.7% in the experiment on LOX IMVI melanoma; 83.1% in the experiment on SK-MEL-28 melanoma; 80.5% in the experiment on SK-MEL-2 melanoma; 50% in the experiment with EKVX NSCLC. The growth with SN12C renal is 69.6%; in the experiment with UO-31 renal, 37.4%; with TK-10 renal, 103%; in the experiment on ACHN renal, 63.9%; in the experiment on CAKI-1 renal, 41.3%; with A498 renal, 63.4%. The growth in the experiment on CCRF-CEM leukemia was 47.3%; in the experiment with MOLT-4 leukemia, 35.9%.

With `COc1cc(C2N=C(NNc3ccccc3)NC(C)=C2C(C)=O)ccc1O` (stereo not given), the growth with HCT-15 colon is 81%; in the experiment with HT29 colon, 115%; in the experiment on SNB-75 CNS, 88.6%; with SNB-19 CNS it was 93.3%; with U251 CNS it was 100%; in the experiment on PC-3 prostate, 84.5%. In addition, the growth in the experiment with SK-MEL-5 melanoma was 104%; in the experiment with UACC-62 melanoma, 43%; in the experiment on LOX IMVI melanoma, 66.3%; with SK-MEL-28 melanoma it was 101%; in the experiment on SK-MEL-2 melanoma, 97.1%; in the experiment on EKVX NSCLC it was 79.3%. The growth was 95.5% in the experiment with SN12C renal; 63.2% in the experiment on UO-31 renal; 149% in the experiment with TK-10 renal; 63% with ACHN renal; 56.8% with CAKI-1 renal; 105% in the experiment on A498 renal. For the same compound, the growth was 101% in the experiment on CCRF-CEM leukemia and 89.9% in the experiment with MOLT-4 leukemia.

Consider `CCc1cccc2c3c(sc12)C(c1ccc(OC)cc1)C(C#N)=C(/N=C/c1ccc(Cl)cc1)O3` (stereo not given), for which the growth with HCT-15 colon was 20.2%; in the experiment on HT29 colon, -25.7% (active); in the experiment on SNB-75 CNS it was 3.81% (active); in the experiment with SNB-19 CNS, 30.6%; in the experiment with U251 CNS, 20.1%; in the experiment with PC-3 prostate, 21.1%. Moreover, the growth with SK-MEL-5 melanoma is 4.03% (active); with UACC-62 melanoma, 27.8%; with LOX IMVI melanoma it was 38%; in the experiment with SK-MEL-28 melanoma, 59.8%; with SK-MEL-2 melanoma, -27.5% (active); in the experiment with EKVX NSCLC it was 47.6%. The growth in the experiment on SN12C renal was 41.8%; in the experiment on UO-31 renal, 37.8%; in the experiment on TK-10 renal, 80.7%; in the experiment with ACHN renal, 43%; in the experiment with CAKI-1 renal it was 42.1%; in the experiment with A498 renal, -7.61% (active). The growth in the experiment with CCRF-CEM leukemia is 16.3%; with MOLT-4 leukemia, 22.5%.

Regarding `N#Cc1cccc(CN2CCc3ncn(Cc4ccc(Cl)cc4)c(=O)c3C2)c1`, the growth in the experiment on HCT-15 colon is 13.5%; in the experiment on HT29 colon it was 28.3%; with SNB-75 CNS it was 33.2%; in the experiment with SNB-19 CNS, 19.7%; in the experiment with U251 CNS, 23.1%; in the experiment on PC-3 prostate, 18.5%. In addition, the growth with SK-MEL-5 melanoma is 3.19% (active); with UACC-62 melanoma, 20.6%; in the experiment with LOX IMVI melanoma, 35.3%; with SK-MEL-28 melanoma, 36.9%; in the experiment with SK-MEL-2 melanoma, 28.6%; in the experiment with EKVX NSCLC it was 23.7%. Moreover, the growth with SN12C renal is 15.9%; with UO-31 renal, 26%; in the experiment with TK-10 renal, 38.1%; in the experiment with ACHN renal it was 29.8%; in the experiment with CAKI-1 renal, 10.7%; in the experiment with A498 renal, 4.83% (active). Moreover, the figures for the growth in the experiment with CCRF-CEM leukemia and in the experiment on MOLT-4 leukemia were 35.9% and 43.3%, respectively.

With `COc1ccc(N2CCN(C3=C(Cl)C(=O)C(C)=C(C)C3=O)CC2)cc1`, the growth is 110% in the experiment on HCT-15 colon; 120% in the experiment on HT29 colon; 107% in the experiment with SNB-75 CNS; 99.1% with SNB-19 CNS; 100% in the experiment on U251 CNS; 92.3% in the experiment on PC-3 prostate. Besides, the growth in the experiment on SK-MEL-5 melanoma is 97.6%; in the experiment with UACC-62 melanoma, 88.5%; with LOX IMVI melanoma it was 91.4%; with SK-MEL-28 melanoma, 118%; in the experiment on SK-MEL-2 melanoma, 106%; in the experiment with EKVX NSCLC, 116%. Further, the growth was 99.3% with SN12C renal; 91.4% in the experiment with UO-31 renal; 123% with TK-10 renal; 104% in the experiment on ACHN renal; 91.9% in the experiment on CAKI-1 renal; 108% with A498 renal. Besides, the growth in the experiment on CCRF-CEM leukemia was 26.1%; in the experiment with MOLT-4 leukemia, 53.7%.

In the case of `CC(=O)O[C@@H]1C(=O)N(c2cnccn2)[C@H]1c1ccccc1[N+](=O)[O-]`, the growth was 15.9% with HCT-15 colon; 2.42% (active) with HT29 colon; 21.5% with SNB-75 CNS; 41.8% in the experiment with SNB-19 CNS; -3.35% (active) with U251 CNS; 24.6% in the experiment on PC-3 prostate. Also, the growth in the experiment on SK-MEL-5 melanoma was -57.2% (active); in the experiment on UACC-62 melanoma, 30%; in the experiment with LOX IMVI melanoma, 6.26% (active); with SK-MEL-28 melanoma it was 57.1%; in the experiment on SK-MEL-2 melanoma, 10.6%; with EKVX NSCLC, 58.7%. Also, the growth is 16.5% with SN12C renal; 27.7% in the experiment on UO-31 renal; 79.3% in the experiment on TK-10 renal; 21.1% in the experiment with ACHN renal; 24.6% in the experiment on CAKI-1 renal; -20.2% (active) with A498 renal. The results for the growth in the experiment on CCRF-CEM leukemia and in the experiment with MOLT-4 leukemia were 12.3% and 16.4%, respectively.

These data come from PubChem BioAssay (NCI).
